Assay [1] concerns the target human Endothelin Receptor Type B (ETB), EDNRB (gene 1910) (UniProt P24530). Put plainly: NVS_GPCR_hETB: NovaScreen (NVS) G Protein-Coupled Receptor Assay for human Endothelin Receptor Type B (ETB) (AID 2283267). An outline of the steps:
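Filter-based scintillation readout of radioligand displacement, 4 h, using membranes from human astrocytoma cells. Actives from a 25 uM duplicate screen were retested in concentration-response (top 50 uM) relative to DMSO baseline.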

Assay [2] addresses human Histamine 1 Receptor (H1), HRH1 (gene 3269) (UniProt P35367). Put plainly: NVS_GPCR_hH1: NovaScreen (NVS) G Protein-Coupled Receptor Assay for human Histamine 1 Receptor (H1) (AID 2283268). As for the experimental part:
(§1) NVS_GPCR_hH1 is a biochemical, single-readout assay that uses extracted gene-proteins in a cell-free assay. Measurements were taken 1 hour after chemical dosing in a 96-well plate.NVS_GPCR_hH1 is one of one assay component(s) measured or calculated from the NVS_GPCR_hH1 assay. It is designed to make measurements of radioligand binding, a form of binding reporter, as detected with scintillation counting signals by Filter-based radiodetection technology.Data from the assay component NVS_GPCR_hH1 was analyzed into 1 assay endpoint. This assay endpoint, NVS_GPCR_hH1, was analyzed in the positive analysis fitting direction relative to DMSO as the negative control and baseline of activity. […] Furthermore, this assay endpoint can be referred to as a primary readout, because the performed assay has only produced 1 assay endpoint. […]
(§2) Binding assays used specific radioligands (tritiated, iodinated) with non-radioactive competitive displacement ligands in agonist or antagonist protocols (as indicated) and various reference compounds and inhibitors to titrate specific binding to receptors and transporters. Most enzyme assays (CYPs, kinases, phosphatases, proteases, HDACs) used recombinant protein and specific substrates (fluorescence mostly, some colorimetric and radioactive) and inhibitors, followed by a biochemical separation of substrate and product. […]

In assay [3] the target is Muscarinic acetylcholine receptor M1 (Homo sapiens) (UniProt P11229). Put plainly: NVS_GPCR_hM1: NovaScreen (NVS) G Protein-Coupled Receptor Assay for human Muscarinic, M1 Receptor (AID 2283270). An outline of the steps: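 Actives from a duplicate 25 uM single-point screen were retested in concentration series. Binding measured as displacement of a radioligand from CHO-derived receptor preparation, 1 h incubation, filtration and scintillation counting, analysed as signal loss against DMSO.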

The target in assay [4] is Muscarinic acetylcholine receptor M3 (Homo sapiens) (UniProt P20309). The assay can be described thus: NVS_GPCR_hM3: NovaScreen (NVS) G Protein-Coupled Receptor Assay for human Muscarinic, M3 Receptor (AID 2283272). As to the method: as §1, with “NVS_GPCR_hM3” for “NVS_GPCR_hH1”, “gene-proteins from CHO” for “gene-proteins”, “plate.NVS_GPCR_hM3” for “plate.NVS_GPCR_hH1”, “NVS_GPCR_hM3,” for “NVS_GPCR_hH1,”
as §2

Assay [5] deals with human Muscarinic, M4 Receptor, CHRM4 (gene 1132) (UniProt P08173). The assay can be described thus: NVS_GPCR_hM4: NovaScreen (NVS) G Protein-Coupled Receptor Assay for human Muscarinic, M4 Receptor (AID 2283274). A digest of the protocol: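 Filter-based scintillation counting of radioligand bound to CHO-expressed human M4 preparations after 1 h; loss of signal fitted versus DMSO. Initial duplicate testing at 25 uM, concentration-response follow-up for actives.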

Assay [6] concerns the target human Neuropeptide Receptor Y1 (NPY1), NPY1R (gene 4886) (UniProt P25929). The assay can be described thus: NVS_GPCR_hNPY1: NovaScreen (NVS) G Protein-Coupled Receptor Assay for human Neuropeptide Receptor Y1 (NPY1) (AID 2283276). An outline of the steps:
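Displacement of specific radioligand from NPY1 receptor of SK-N-MC origin, read by filtration and scintillation after 1 h. Compounds first tested at 25 uM in duplicate, then actives in concentration series; signal loss relative to DMSO.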

For assay [7], the target named is Neuropeptide Y receptor type 2 (Homo sapiens) (UniProt P49146). Put plainly: NVS_GPCR_hNPY2: NovaScreen (NVS) G Protein-Coupled Receptor Assay for human Neuropeptide Receptor Y2 (NPY2) (AID 2283277). A digest of the protocol: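 Chemicals were first tested in duplicate at 25 uM, then actives in singleton concentration series to 50 uM. Tracer binding to SK-N-MC-derived protein measured cell-free after 1 h via filter scintillation; signal loss relative to DMSO.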

Results filed as inconclusive are left out. Calls of active or inactive are those of the source. Rule for the calls: active = hit-call score of the fitted dose curve at least 0.9, where 1 is the maximum; inconclusive = response in the unintended direction; inactive = score below 0.9.

The results in this text go back to PubChem BioAssay (EPA / NIEHS).

human Histamine 1 Receptor (H1), HRH1 (gene 3269), sequence (P35367 whole entry, looked up): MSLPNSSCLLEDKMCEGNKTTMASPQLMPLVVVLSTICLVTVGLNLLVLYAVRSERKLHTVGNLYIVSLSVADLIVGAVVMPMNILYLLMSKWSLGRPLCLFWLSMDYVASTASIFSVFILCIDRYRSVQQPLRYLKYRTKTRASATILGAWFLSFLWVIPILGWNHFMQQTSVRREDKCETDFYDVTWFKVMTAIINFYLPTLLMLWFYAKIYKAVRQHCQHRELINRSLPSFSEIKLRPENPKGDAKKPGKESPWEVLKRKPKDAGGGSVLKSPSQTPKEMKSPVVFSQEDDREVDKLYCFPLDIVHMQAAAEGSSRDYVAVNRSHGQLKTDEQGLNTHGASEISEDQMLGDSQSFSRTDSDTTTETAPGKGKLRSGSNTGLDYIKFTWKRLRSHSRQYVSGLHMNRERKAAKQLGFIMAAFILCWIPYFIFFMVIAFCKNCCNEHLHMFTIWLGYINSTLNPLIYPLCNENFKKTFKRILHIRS
Muscarinic acetylcholine receptor M3 (Homo sapiens), sequence (P20309 whole entry, looked up): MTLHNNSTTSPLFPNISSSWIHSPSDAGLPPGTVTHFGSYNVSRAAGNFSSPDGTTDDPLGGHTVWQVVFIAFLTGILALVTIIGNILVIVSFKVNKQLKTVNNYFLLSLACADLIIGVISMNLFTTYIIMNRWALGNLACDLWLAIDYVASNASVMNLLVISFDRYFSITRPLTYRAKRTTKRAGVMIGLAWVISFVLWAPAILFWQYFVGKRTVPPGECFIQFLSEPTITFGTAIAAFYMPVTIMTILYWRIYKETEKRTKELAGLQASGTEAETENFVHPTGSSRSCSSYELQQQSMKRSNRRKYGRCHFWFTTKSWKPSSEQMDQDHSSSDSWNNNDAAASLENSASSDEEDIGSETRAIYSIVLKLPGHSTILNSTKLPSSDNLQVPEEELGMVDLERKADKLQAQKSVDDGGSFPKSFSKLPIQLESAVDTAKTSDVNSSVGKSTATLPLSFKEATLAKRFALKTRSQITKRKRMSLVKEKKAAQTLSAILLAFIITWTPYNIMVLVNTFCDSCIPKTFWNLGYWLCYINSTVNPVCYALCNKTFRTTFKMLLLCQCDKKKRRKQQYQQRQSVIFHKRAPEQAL
human Neuropeptide Receptor Y1 (NPY1), NPY1R (gene 4886), sequence (P25929 whole entry, looked up): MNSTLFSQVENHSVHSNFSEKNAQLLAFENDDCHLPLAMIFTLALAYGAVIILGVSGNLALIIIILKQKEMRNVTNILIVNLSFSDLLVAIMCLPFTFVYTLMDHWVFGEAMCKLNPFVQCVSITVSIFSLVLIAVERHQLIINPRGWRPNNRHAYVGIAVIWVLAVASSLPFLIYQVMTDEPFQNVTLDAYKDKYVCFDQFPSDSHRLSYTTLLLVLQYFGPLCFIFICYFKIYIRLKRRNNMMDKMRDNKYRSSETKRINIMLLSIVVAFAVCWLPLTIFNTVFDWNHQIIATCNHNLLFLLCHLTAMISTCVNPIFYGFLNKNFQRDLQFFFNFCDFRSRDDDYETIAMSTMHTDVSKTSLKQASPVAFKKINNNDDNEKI
human Muscarinic, M4 Receptor, CHRM4 (gene 1132), sequence (P08173 whole entry, looked up): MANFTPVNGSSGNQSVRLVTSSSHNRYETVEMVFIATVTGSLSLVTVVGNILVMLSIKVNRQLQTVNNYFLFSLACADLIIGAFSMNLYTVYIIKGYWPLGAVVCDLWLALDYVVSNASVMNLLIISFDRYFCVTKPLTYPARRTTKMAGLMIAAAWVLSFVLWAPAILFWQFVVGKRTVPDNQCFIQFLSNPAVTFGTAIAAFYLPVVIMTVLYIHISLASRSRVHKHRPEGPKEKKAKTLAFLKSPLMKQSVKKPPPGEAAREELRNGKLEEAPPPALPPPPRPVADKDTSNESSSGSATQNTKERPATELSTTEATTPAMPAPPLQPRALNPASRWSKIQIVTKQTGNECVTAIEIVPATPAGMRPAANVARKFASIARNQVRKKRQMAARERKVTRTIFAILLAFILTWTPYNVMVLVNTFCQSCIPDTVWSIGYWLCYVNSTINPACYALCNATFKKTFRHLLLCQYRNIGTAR
Neuropeptide Y receptor type 2 (Homo sapiens), sequence (P49146 whole entry, looked up): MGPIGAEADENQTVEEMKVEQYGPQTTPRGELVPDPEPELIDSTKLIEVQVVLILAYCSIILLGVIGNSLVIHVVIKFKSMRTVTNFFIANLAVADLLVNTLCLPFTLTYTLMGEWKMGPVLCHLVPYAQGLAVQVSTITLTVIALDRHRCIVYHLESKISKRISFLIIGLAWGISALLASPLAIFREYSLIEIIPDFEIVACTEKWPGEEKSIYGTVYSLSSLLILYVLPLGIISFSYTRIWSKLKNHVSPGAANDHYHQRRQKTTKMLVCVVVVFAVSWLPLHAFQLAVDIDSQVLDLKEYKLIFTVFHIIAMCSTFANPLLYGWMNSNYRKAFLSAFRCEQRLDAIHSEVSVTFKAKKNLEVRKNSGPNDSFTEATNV
Muscarinic acetylcholine receptor M1 (Homo sapiens), sequence (P11229 whole entry, looked up): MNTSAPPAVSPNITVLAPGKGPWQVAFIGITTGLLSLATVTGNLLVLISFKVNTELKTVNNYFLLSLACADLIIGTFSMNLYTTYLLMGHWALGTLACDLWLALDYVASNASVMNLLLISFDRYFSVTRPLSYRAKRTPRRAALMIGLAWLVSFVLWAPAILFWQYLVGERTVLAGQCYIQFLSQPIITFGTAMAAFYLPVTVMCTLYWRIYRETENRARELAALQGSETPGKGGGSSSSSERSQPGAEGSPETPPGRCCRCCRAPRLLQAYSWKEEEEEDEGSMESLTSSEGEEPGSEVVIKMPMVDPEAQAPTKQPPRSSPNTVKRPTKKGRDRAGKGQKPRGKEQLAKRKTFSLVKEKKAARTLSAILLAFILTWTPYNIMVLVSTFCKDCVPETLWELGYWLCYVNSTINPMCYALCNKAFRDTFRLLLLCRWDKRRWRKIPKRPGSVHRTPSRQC
human Endothelin Receptor Type B (ETB), EDNRB (gene 1910), sequence (P24530 whole entry, looked up): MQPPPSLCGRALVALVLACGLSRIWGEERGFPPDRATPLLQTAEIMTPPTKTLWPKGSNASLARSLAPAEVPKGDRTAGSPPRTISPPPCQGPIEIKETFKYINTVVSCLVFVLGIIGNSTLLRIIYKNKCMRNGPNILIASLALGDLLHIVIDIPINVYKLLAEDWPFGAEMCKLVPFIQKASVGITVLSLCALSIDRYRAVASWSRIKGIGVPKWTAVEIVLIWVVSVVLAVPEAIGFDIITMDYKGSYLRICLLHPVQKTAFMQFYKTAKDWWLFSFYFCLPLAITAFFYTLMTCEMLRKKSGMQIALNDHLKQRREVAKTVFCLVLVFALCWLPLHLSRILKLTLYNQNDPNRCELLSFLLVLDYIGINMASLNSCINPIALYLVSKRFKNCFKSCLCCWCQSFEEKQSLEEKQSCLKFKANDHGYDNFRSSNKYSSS

For `CCCCN(CCCC)SN(C)C(=O)Oc1cccc2c1OC(C)(C)C2`, the call in assay [1] and in assay [2] was inactive. As for `CC1(C)CN=C(NN=C(/C=C/c2ccc(C(F)(F)F)cc2)/C=C/c2ccc(C(F)(F)F)cc2)NC1`, the AC50 in assay [3] was 19.6 µM (active). Consider `CCOP(=S)(Oc1ccc([N+](=O)[O-])cc1)c1ccccc1` (configuration not stated), for which the compound was called inactive in assay [4] and in assay [5].

For `ClC(Cl)c1ccccc1`, in assay [6], the AC50 was 5.17 µM (active).

With `Nc1ccc(Cl)cc1`, the compound was called inactive in assay [7].
